Test results from the supplement of paper PMC6555819.

What was measured:
Assay in all cases: PBM binding z-score (relative to random genomic background probes); higher = stronger binding; sequences stand for … in GC…GCGATTGACAGCGTAGAATGAAGG
[1] = system: RARb homodimer (NR concentration 270 nM)
How it was run: (§1)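 Binding z-scores were set against random background probes. The data came from custom Agilent 4×180K protein-binding microarrays carrying double-stranded probes with 34-nt variable regions, incubated 1 h with ligand-free nuclear receptor dimers. Partner-specific antibodies detected binding, and scanned fluorescence was regression-normalized.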

[2] = system: RARg:RXRa (NR concentration 270 nM, RXRa partner concentration 90 nM)
How it was run: as §1

[3] = system: RARg homodimer (NR concentration 270 nM)
How it was run: as §1

[4] = system: RXRa DBDmut IVT, anti-RXR (DBD mutation: RXRa K156A/R161A, NR concentration 90 nM)
How it was run: as §1

[5] = system: RXRa homodimer (NR concentration 180 nM)
How it was run: as §1

[6] = system: THRa:RXRa (NR concentration 90 nM, RXRa partner concentration 90 nM)
How it was run: as §1

[7] = system: THRa homodimer (NR concentration 90 nM)
How it was run: as §1

[8] = system: VDR homodimer (NR concentration 270 nM)
How it was run: as §1

| Sequence | PBM binding z-score [1] | PBM binding z-score [2] | PBM binding z-score [3] | PBM binding z-score [4] | PBM binding z-score [5] | PBM binding z-score [6] | PBM binding z-score [7] | PBM binding z-score [8] |
| --- | --- | --- | --- | --- | --- | --- | --- | --- |
| ACAGACTGGTGAGTGAAGGTAACTCAGCTGGACG | -0.42 | -0.303 | -0.112 | -0.514 | -0.182 | 0.0338 | -0.517 | -0.299 |
| GCATATAGGTAATACACGGTGAAAGTCCGATTGT | 0.0641 | 0.309 | 0.397 | 0.18 | 0.407 | 1.23 | -0.424 | 0.0175 |
| TCATATACGTAAAAGGTGAAAGTCGGTGTGGTAA | 1.94 | 1.27 | 0.986 | 1.98 | 2.01 | 1.36 | 0.293 | 0.435 |
| GCTAGTTGGTCTGTAAAAGGTCACACACCGGTCG | 5.02 | 5.01 | 4.62 | 0.681 | 5.65 | 3.52 | 1.78 | 1.81 |
| AATCGGAGGACAAAGGTCAGAGCTACGCCAGTGA | 4.37 | 5.79 | 4.98 | 0.662 | 4.98 | 3.55 | 0.579 | 1.36 |
| CCTACTGGGCCATAAAGGTCATTGATGCCGATAA | 4.17 | 4.52 | 3.88 | 0.623 | 4.73 | 3.05 | 0.441 | 2.92 |
| ATCTCTACGTAACAAGTTCAGTGAAAGAGAGGAC | 1.68 | 0.999 | 1.24 | 0.873 | 0.659 | 1.07 | 0.629 | 2.6 |
| TCGCCTAGGTCATGCGGGCCAGTATAGTGTCGGC | 3.2 | 3.96 | 4.3 | 1.28 | 2.9 | 3.29 | 1.43 | 0.82 |
| GTACCAAGGTGAATAGGTCGTTTATGAGTAGGCG | 1.75 | 2.69 | 1.2 | 0.0866 | 2 | 1.95 | 0.576 | 0.299 |
| TCTGCTAGGTCAACGATGGTCTGCTAATCTGCTA | 2.72 | 3.69 | 4.4 | 0.993 | 2.25 | 2.6 | 0.712 | -0.658 |
| TTGCCAAGGTGAGCTGAGGTCGTTGATCCAACTC | 1.42 | 1.02 | 0.784 | -0.052 | 0.78 | 4.62 | 2.03 | 1.75 |
| AGCTCTAGGTAACCAAGTTCAGTGAATGCCGAAC | 1.25 | 0.159 | 0.348 | 0.428 | 0.269 | 1.14 | 0.629 | 2.43 |
| ATCTCTAGGTAACCAAGTGCAGTGAATGCCGAAC | 0.232 | 0.129 | 0.205 | 0.0153 | 0.0437 | 0.515 | 0.223 | 0.337 |
| CAAACTAGTTCACGAAAGGTCAAAGTCGAATGAC | 5.1 | 6.68 | 6.48 | 3.07 | 7.49 | 4.5 | 1.16 | 4.41 |
| TCTGCTATGTCAGTTGGTCAGCTAACGAGCTGCC | 0.0404 | -0.0925 | -0.134 | 0.0834 | -0.0847 | -0.538 | -1.16 | -0.982 |
| GCTAGCAGGCCATTCGGGTCACTCAATGACGGGC | 2.3 | 1.85 | 1.92 | 0.641 | 1.81 | 3.09 | 1.75 | 1.2 |
| ATCGAAAGGTCGACGATGTGAGTATACACCGTTT | 2.66 | 3.8 | 3.82 | 1.13 | 4.27 | 1.91 | -0.483 | 0.438 |

| Sequence | PBM binding z-score [1] | PBM binding z-score [2] | PBM binding z-score [3] | PBM binding z-score [4] | PBM binding z-score [5] | PBM binding z-score [6] | PBM binding z-score [7] | PBM binding z-score [8] |
| --- | --- | --- | --- | --- | --- | --- | --- | --- |
| CAAATTAGGTCACCGGAAGGTCAAAGTCCGCATG | 5.53 | 8.32 | 7.57 | 2.34 | 6.18 | 4.78 | 3.89 | 3.8 |
| GCGACTGGGGCAGAGCAGGTTACCATAAGGTTGG | 0.826 | 0.0864 | 0.288 | -0.613 | 0.225 | 1.64 | -0.115 | -0.654 |
| ACTATTAGTTGACTTATGGCAACCGATACGACGC | 0.102 | 0.814 | 0.872 | 0.726 | 0.823 | 0.347 | -0.0591 | 0.143 |
| ACTCTTAGTTGACTTAGGGCAACCGATACGACGC | 1.01 | 0.837 | 0.667 | 0.736 | 0.605 | 1.52 | 0.885 | 0.184 |
| CCTATTAGTCGACCATAAGGGCAACCGAAGCTCG | 1.55 | 0.761 | 0.875 | 0.45 | 0.505 | 1.33 | 0.896 | 0.533 |
| CGTCCAAGGTCAAAGGTCAGTGCAGAGATGACGG | 5.5 | 8.65 | 8.11 | 4.2 | 10 | 4.76 | 3.26 | 4.12 |
| TCTTGTAGATCGAAGGTTAAGAAAGCCGAAGCCT | 0.0841 | 0.243 | -0.136 | 0.423 | 0.859 | 0.418 | -0.559 | -0.284 |
| CGTGAAAGTTCAAGGTAACGTAACAGAAAGCAGC | 3.23 | 5.05 | 5.85 | 4.44 | 4.04 | 3.07 | 0.878 | 3.01 |
| TCTACTAGTTGATTAGGGCAACCGAAACAGCGGA | 0.379 | 0.164 | 0.225 | 0.346 | 0.0714 | 0.604 | -0.104 | -0.302 |
| TCATAAAGGTAATACAGGTGAAAGTCGGCATCTA | 1.09 | 1.3 | 0.722 | 1.78 | 1.67 | 1.7 | 0.207 | 0.435 |
| TCGAGTAGGTTAGTCGGGGCATTCTGCCAACATA | 0.157 | -0.242 | -0.393 | 0.374 | -0.128 | 0.983 | -0.375 | 0.287 |
| ATCTCTAGGTAACCAAGTTCGGTGAATGCCGAAC | 0.477 | 0.289 | 0.0649 | 0.0543 | 0.189 | 0.968 | 0.803 | 1.13 |
| GATCGGAGGACAAGGTCAGAGCTTTGTCCGTAGA | 3.27 | 3.05 | 3.57 | 0.217 | 2.48 | 2.94 | 1.33 | 0.466 |
| CCTTACGGGTCACTGAGAGGTTATAGCATTTGGA | 3.75 | 6.72 | 4.64 | 1.75 | 5.62 | 3.46 | 0.613 | 1.78 |
| ATCTCTAGTTAAGACTCAGTTCAGTGAAGAACGC | 0.624 | 0.145 | 0.575 | 0.575 | 0.126 | 0.594 | 0.6 | 1.67 |
| CAAACTAGGTCACGGAGGTCAAAGTCCGTGCGTA | 5.44 | 7.06 | 7.31 | 3.08 | 7.23 | 4.74 | 3.58 | 5.9 |
| CCTAGCAGGCCAGGGTCATTCAAGCATTTCGCTT | 2.54 | 2.93 | 1.89 | 1.62 | 3.35 | 2.93 | 0.719 | 2.77 |
